Inconclusive results are not listed. Values without a mark were called inactive. Calls come from the whole dose curve; as a rule, active = well fitted inhibition curve with a large enough effect; inconclusive = small, poorly fitted or top-dose-only effect; inactive = no such curve, though single readings can be large or run the other way.
Assay: NS1 protein of Zika virus - qHTS assay to identify small molecule inhibitors in human HEK 293 cells (AID 1347053);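 note: plate controls were infected untreated cells for no effect and uninfected cells for full effect; nearly all actives have a fitted effect of over 55% in size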
Details: HEK293 ZIKV MR766 infection, NS1 TR-FRET, 24 h; series mostly up to 46.1 µM; activity change, negative = inhibition: at the top concentration
From the text: National Center for Advancing Translational Sciences [NCATS]
Johns Hopkins University School of Medicine
The non-structural 1 (NS1) protein of zika virus is known to associate with the viral replication complex. This cell-based TR-FRET ZIKV NS-1 assay measures the increased NS-1 protein in human HEK 293 cells after a 24-hour Zika virus infection by a TR-FRET assay readout. A decrease in the Time-resolved fluorescence energy transfer (TR-FRET) signal in this assay by small molecule treatment indicates an inhibitory effect of the small molecule on the expression of Zika virus NS1 correlating with Zika virus replication.
HEK 293 cells were cultured in EMEM (ATCC, Cat. # 30-2003) medium with 10% fetal bovine serum (GE healthcare Life Sciences, Cat. # SH30071.03), and 1% Pen/Strep (Gibco, Cat. # 15140-122). Cells were seeded in the assay plate and incubated at 37 C with 5% CO2 for 20 hours. Compounds were added to cells and incubated for one hour before addition of ZIKV MR766 strain solution to cells (MOI = 0.5). After an incubation at 37 C for 24 hours, the reagent mixture of TR-FRET ZIKV NS1 assay using two anti-ZIKV NS1 antibodies was added to assay plates. The TR-FRET signals in assay plates were measured using an Envision plate reader (PerkinElmer). Data were normalized by using the cell-containing wells without ZIKV as a negative control (0% NS-1) and wells containing ZIKV infected cells as a positive control (100% NS-1 level).

Row | SMILES | activity change, negative = inhibition
1 | C1CCN2C[C@@H]3C[C@@H](CN4CCCC[C@@H]34)[C@H]2C1 | 6.61%
2 | CC(C)CCOC(=O)c1ccc(N(C)C)cc1 | -2.21%
3 | CCCNC(C)C(=O)Nc1c(C)csc1C(=O)OC (stereo not given) | 9.29%
4 | Cc1cccc(Nc2ccccc2C(=O)O)c1C | 0.612%
5 | O=C(O)c1cc(=O)c2ccccc2o1 | 0%
6 | Nc1ccncc1N | -0.678%
7 | NC(=O)CC[C@@H](N)C(=O)O | 0.821%
8 | CCC(C)(CN(C)C)OC(=O)c1ccccc1 (stereo not given) | 5.2%
9 | Cc1cc(OI)c(C(C)C)cc1-c1cc(C(C)C)c(OI)cc1C | 0.499%
10 | CC(=O)NS(=O)(=O)c1ccc(N)cc1 | 1.09%
11 | CCN1CC(CCN2CCOCC2)C(c2ccccc2)(c2ccccc2)C1=O (stereo not given) | -5.46%
12 | CC(=O)OC[C@H]1O[C@@](COC(C)=O)(O[C@H]2O[C@H](COC(C)=O)[C@@H](OC(C)=O)[C@H](OC(C)=O)[C@H]2OC(C)=O)[C@@H](OC(C)=O)[C@@H]1OC(C)=O | 1.38%
13 | CC(=O)N(CC(O)CO)c1c(I)c(C(=O)NCC(O)CO)c(I)c(C(=O)NCC(O)CO)c1I (stereo not given) | -0.0219%
14 | NS(=O)(=O)c1ccc(C(=O)O)cc1 | 1.79%
15 | CCN(CC)CCOC(=O)C(c1ccccc1)c1ccccc1 | -22.3%
16 | C[C@@H]1CCC[C@H](C)N1 | 7.17%
17 | O=c1[nH]c(=O)c2ccccc2o1 | -2.01%
18 | COc1ccc(NS(=O)(=O)c2ccc(N)cc2)nn1 | 0.394%
19 | CN(C/C=C/C#CC(C)(C)C)Cc1cccc2ccccc12 | 0.553%
20 | CC(=O)N[C@@H](CC(C)C)C(=O)O | 5.06%

Row | SMILES | activity change, negative = inhibition
21 | COc1cc(O)cc(O)c1 | 3.56%
22 | Cc1c(Cn2ccnc2)c2ccccc2n1CCC(=O)O | -15.3%
23 | O=C(O)CNC(=O)c1ccccc1I | -17.6%
24 | Cc1cc(O)cc(C)c1Cl | -4.33%
25 | COC(=O)c1ccc(O)cc1 | -7.61%
26 | O=C1c2ccccc2S(=O)(=O)N1CCCCN1CCN(c2ncccn2)CC1 | 4.91%
27 | O=C(O)COC(=O)Cc1ccccc1Nc1c(Cl)cccc1Cl | 8.5%
28 | CCCCCCCCCCOc1cc2c(=O)c(C(=O)OCC)c[nH]c2cc1OCC | -16.6% [at 4.81 µM]
29 | Cc1ccsc1/C=C/C1=NCCCN1C | 5.45%
30 | Cn1cc(C(=O)[C@@H]2CCc3nc[nH]c3C2)c2ccccc21 | 6.59%
31 | O=C1CC[C@@H](C(=O)O)N1 | -13.2%
32 | Nc1ncnc(Nc2ccccc2)n1 | -4.01%
33 | CC1CC(OC(=O)c2ccccc2O)CC(C)(C)C1 (stereo not given) | 9.67%
34 | OC(CCN1CCCC1)(c1ccccc1)C1CCCCC1 (stereo not given) | -6.87%
35 | COc1ccc(C(=O)N2CCN(CC(=O)N3CCOCC3)CC2)cc1 | -4.79%
36 | COc1ccccc1Oc1c(NS(=O)(=O)c2ccc(C(C)(C)C)cc2)nc(-c2ncccn2)nc1OCCO | -6.82%
37 | COc1ccc2cc(CCC(C)=O)ccc2c1 | 2.88%
38 | NC(=O)NS(=O)(=O)c1ccc(N)cc1 | 3.28%
39 | CCCCOC(=O)c1ccc(N)cc1 | 31.1%
40 | Cc1cc(-n2nc3ccc(Cl)cc3n2)c(O)c(C(C)(C)C)c1 | 16.1%

— PubChem BioAssay (NCATS)
